Experimental findings from PubChem BioAssay (Tox21) are described below.

Assay [1] in a line: qHTS assay for small molecules that induce genotoxicity in human embryonic kidney cells expressing luciferase-tagged ATAD5 (AID 651632). Also: nearly all actives have a fitted effect of over 15% in size. A digest of the protocol:
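HEK293T cells carrying luciferase-tagged ATAD5 were given compound or DMSO vehicle and incubated 16 hr at 37C, 5% CO2. Luciferase activity was read after 30 min at room temperature with Amplite; a rise signals genotoxic stress.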
In general terms: qHTS replaces the single test concentration by a dilution series.

Assay [2] in a line: qHTS assay for small molecule agonists of the p53 signaling pathway - cell viability (AID 651633; calls by dose curve;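 also: p53RE-bla HCT reporter cells with a stable beta-lactamase p53 reporter; nearly all actives have a fitted effect of over 30% in size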). A digest of the protocol:
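p53RE-bla cells, seeded at 4,000 per well and rested 5 h at 37 C/5% CO2, received compounds in DMSO for 16 h at 37 C. CellTiter-Glo was then added, and luminescence was read after 30 min at room temperature to gauge cytotoxicity.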

Assay [3] can be described thus: qHTS assay for small molecule disruptors of the mitochondrial membrane potential - cell viability (AID 720634; calls by dose curve; also: nearly all actives have a fitted effect of over 20% in size; also: potency is read from the fitted curve at half-maximal effect). A digest of the protocol:
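HepG2 cells, 2,000 per well, attached overnight, then treated 1 hr at 37 C, 5% CO2. Viability read as ATP by CellTiter-Glo luminescence after 30 min at room temperature. Read in the same wells as the m-MPI membrane-potential dye assay.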

The nature of assay [4]: qHTS assay to test for compound auto fluorescence at 590 nm (red) in HepG2 cells (AID 720674). A digest of the protocol: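 Compound auto-fluorescence is scored relative to Rose Bengal sodium, measured at 540/590 nm in live HepG2 cultures after 1 hr compound contact (37 C, 5% CO2).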
The nature of assay [5]: qHTS assay to test for compound auto fluorescence at 535 nm (green) in HepG2 cells (AID 720675).
Assay [6] can be described thus: qHTS assay to test for compound auto fluorescence at 460 nm (blue) in HEK293 cells (AID 720678). A digest of the protocol: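 Auto fluorescence in the blue band was quantified as triamterene equivalency. HEK293 cells were seeded at 2,000/well, dosed after a 4-5 hr attachment, and kept overnight at 37C before the 405/460 nm reading.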
A short description of assay [7]: qHTS assay to test for compound auto fluorescence at 590 nm (red) in HEK293 cells (AID 720679). A digest of the protocol:
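Autofluorescence equivalency to Rose Bengal sodium, 540/590nm, in HEK293 cells exposed overnight to 23 nL compound per well.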

Assay [8] can be described thus: qHTS assay to test for compound auto fluorescence at 535 nm (green) in HEK293 cells (AID 720680).
Assay [9] in a line: qHTS assay to test for compound auto fluorescence at 460 nm (blue) in HEK293 cell free culture (AID 720681). A digest of the protocol: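 Test compounds were pinned into cell-free culture medium (DMEM with 10% FBS) and fluorescence was read directly at Ex/Em 405/460 nm. Signals were expressed as fluorescence equivalents of triamterene, with DMSO vehicle as control.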
Assay [10] is described as follows: qHTS assay to test for compound auto fluorescence at 535 nm (green) in HEK293 cell free culture (AID 720682). A digest of the protocol: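 No cells present: wells hold DMEM supplemented with 10% FBS, into which compound or vehicle is pinned. Green emission is then recorded (485 nm excitation, 535 nm emission) and scaled to fluorescein.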
Assay [11] in a line: qHTS assay to test for compound auto fluorescence at 590 nm (red) in HEK293 cell free culture (AID 720683). A digest of the protocol:
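Tox21 10K library compounds were pinned into cell-free DMEM with 10% FBS and fluorescence was read at excitation 540 nm. Activity is expressed as Rose Bengal sodium equivalency.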

A short description of assay [12]: qHTS assay to test for compound auto fluorescence at 590 nm (red) in HepG2 cell free culture (AID 720684). A digest of the protocol: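 Red fluorescence (540 nm excitation, 590 nm emission) was measured after compound transfer into cell-free MEM supplemented with 10% FBS. Values are equivalencies against Rose Bengal sodium.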
Assay [13] is described as follows: qHTS assay to test for compound auto fluorescence at 460 nm (blue) in HepG2 cell free culture (AID 720685). A digest of the protocol: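 Compound (23 nL) or DMSO pinned into cell-free MEM with 10% FBS; blue fluorescence read at 405/460 nm excitation/emission, expressed as auto-fluorescence equivalency to triamterene.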
Assay [14] can be described thus: qHTS assay to test for compound auto fluorescence at 535 nm (green) in HepG2 cell free culture (AID 720686).
Assay [15] addresses Glucocorticoid receptor (Homo sapiens) (UniProt P04150). The assay can be described thus: qHTS assay to identify small molecule agonists of the glucocorticoid receptor (GR) signaling pathway (AID 720691; active = well fitted activation curve with a large enough effect in the signal ratio in the repeat runs, not every such curve was filed as active; the % refers to the signal ratio). The conditions noted are these: GR-bla HeLa, beta-lactamase reporter ratio, 18 h; activation: at 62.4 µM (top of the series). A digest of the protocol: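 GR-bla HeLa cells carrying a GRE-driven beta-lactamase reporter, exposed to compounds for 18 h at 37 C. Reporter activation read as fluorescence after 2 h with LiveBLAzer B/G FRET substrate at room temperature.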

Assay [16] has the same target. In words: qHTS assay to identify small molecule antagonists of the glucocorticoid receptor (GR) signaling pathway (AID 720692; active = well fitted inhibition curve with a large enough effect in the signal ratio in the repeat runs, not every such curve was filed as active; the % refers to the signal ratio). A digest of the protocol: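 GR-bla HeLa cells carrying a GRE-driven beta-lactamase reporter received compound after 4 h plating, then dexamethasone (5 nM final). After 18 h at 37C, the FRET substrate was loaded for 2 h at room temperature and fluorescence read.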

Assay [17] in a line: qHTS assay to test for compound auto fluorescence at 460 nm (blue) in HepG2 cells (AID 720687). A digest of the protocol:
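Cells (2,000/well in MEM with 10% FBS) attached overnight at 37 C, then were exposed to compound or DMSO for 1 hr at 37 C, 5% CO2. Fluorescence read at Ex/Em 405/460 nm, expressed as triamterene-equivalent signal.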

Assay [18] can be described thus: qHTS assay for small molecules that induce genotoxicity in human embryonic kidney cells expressing luciferase-tagged ATAD5 - cell viability (AID 651634; calls by dose curve; also: nearly all actives have a fitted effect of over 25% in size). A digest of the protocol: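 HEK293T cells carrying luciferase-tagged ATAD5, 2,000 cells/well, exposed to compound for 15.5 hr at 37C. Viability read as live-cell protease activity by CellTiter-Fluor fluorescence after 30 min at 37C.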

Assay [19] can be described thus: qHTS assay for small molecule agonists of the p53 signaling pathway (AID 651631; calls by dose curve; also: nearly all actives have a fitted effect of over 15% in size). A digest of the protocol:
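Agonist mode screen using a stably integrated beta-lactamase gene under p53 response elements in HCT-116 cells. Compound exposure lasts 16 h at 37 °C; fluorescence intensity is measured following 2 h FRET substrate loading.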

Assay [20] is described as follows: qHTS assay for small molecule disruptors of the mitochondrial membrane potential (AID 720635). A digest of the protocol:
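HepG2 cells (2,000/well) attached overnight at 37C, then took compound for 1 hr at 37C, 5% CO2. Mito-MPS dye was added for 30 min; fluorescence was read at 490/535 nm (monomers) and 540/590 nm (aggregates).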

Unmarked numbers belong to inactive results. Records with an inconclusive call do not appear. Activity calls are given as the source filed them. Unless noted, calls follow the shape of the dose curve; as a rule, active = well fitted curve in the direction sought with a large enough effect in the repeat runs; inconclusive = weak or mixed curves; inactive = no such curve, though single readings can be large; an effect the other way counts as inactive or inconclusive.

Sequence of Glucocorticoid receptor (Homo sapiens) (P04150 whole entry, looked up): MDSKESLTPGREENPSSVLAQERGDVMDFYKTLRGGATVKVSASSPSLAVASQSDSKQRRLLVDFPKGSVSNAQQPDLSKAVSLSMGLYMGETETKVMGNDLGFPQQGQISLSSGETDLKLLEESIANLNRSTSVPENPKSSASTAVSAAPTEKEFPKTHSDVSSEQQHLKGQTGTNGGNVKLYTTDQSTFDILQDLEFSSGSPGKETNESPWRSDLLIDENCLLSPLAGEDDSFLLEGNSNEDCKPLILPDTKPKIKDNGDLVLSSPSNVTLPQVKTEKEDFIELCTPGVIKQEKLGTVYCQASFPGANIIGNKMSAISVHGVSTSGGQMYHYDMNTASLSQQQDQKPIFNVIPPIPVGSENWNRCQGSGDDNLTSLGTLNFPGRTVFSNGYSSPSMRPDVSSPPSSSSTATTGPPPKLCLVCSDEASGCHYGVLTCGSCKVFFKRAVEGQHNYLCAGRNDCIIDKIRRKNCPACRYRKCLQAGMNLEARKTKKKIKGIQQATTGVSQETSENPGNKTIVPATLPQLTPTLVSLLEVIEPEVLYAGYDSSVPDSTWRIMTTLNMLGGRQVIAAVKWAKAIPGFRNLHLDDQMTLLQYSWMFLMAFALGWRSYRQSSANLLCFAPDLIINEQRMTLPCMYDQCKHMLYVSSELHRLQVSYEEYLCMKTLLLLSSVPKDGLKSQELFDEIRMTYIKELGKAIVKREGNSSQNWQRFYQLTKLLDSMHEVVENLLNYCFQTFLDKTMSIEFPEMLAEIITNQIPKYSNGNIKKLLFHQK

In the case of `Cc1ccc2oc(=O)ccc2c1`, the outcome in assay [1], in assay [4], in assay [5], in [6], in [7] and in assay [8] was inactive. The compound was classed as inactive in [9], in [10], in assay [11], in assay [12], in assay [13] and in [14]. Further, the Potency entry in [2], in [3], in assay [15] and in [16] was “inactive” each time.

Consider `CC(c1cc2ccccc2s1)N(O)C(N)=O` (stereo unspecified), for which the compound was called inactive in assay [1], in [4], in assay [5], in assay [6], in assay [8] and in [9]. Besides, the outcome in assay [10], in assay [11], in [12], in [13], in assay [14] and in [17] was inactive. For the same compound, the Potency in assay [3] was 27.3 µM (active). In addition, the Potency result in assay [15] was “inactive”.

As for `O=C(O)c1ccccc1C(c1ccc(O)cc1)c1ccc(O)cc1`, the call in assay [1], in assay [4], in [5], in assay [6], in assay [8] and in assay [9] was inactive. In addition, the compound was classed as inactive in assay [10], in assay [11], in assay [12], in assay [13], in assay [14] and in [17]. The Potency entry in [2], in [18], in [3], in [15] and in [16] was “inactive” in each case.

`CN(C)CCC(c1ccccc1)c1ccccn1` (stereo unspecified): the Potency result in assay [19], in assay [2], in assay [3], in [15] and in assay [16] was “inactive” throughout. The compound was called inactive in assay [4], in [5], in assay [7], in [8], in assay [9] and in assay [10]. Moreover, the compound was called inactive in assay [11], in assay [12], in [13], in [14] and in assay [17].

Take `CCCCCCCCCCCCOCCO`: the call in assay [1], in assay [4], in assay [5], in assay [6], in [8] and in [9] was inactive. In addition, the compound was called inactive in [10], in assay [11], in assay [12], in assay [13], in assay [14] and in assay [17]. Also, the Potency entry in assay [2], in [18], in [3] and in assay [15] was “inactive” each time.

Take `CCCCC(CC)COC(=O)CCCCC(=O)OCC(CC)CCCC` (stereo unspecified): the Potency entry in assay [19], in [2], in assay [3] and in [15] was “inactive” each time. For the same compound, the result in assay [4], in assay [5], in [6], in assay [8], in assay [9] and in [10] was inactive. Besides, the compound was classed as inactive in assay [11], in assay [12], in assay [14] and in assay [17].

With `CC(=O)CC(=O)Nc1ccccc1`, the result in [1], in assay [4], in assay [5], in [6], in assay [8] and in assay [9] was inactive. The compound was classed as inactive in assay [10], in [11], in assay [12], in assay [13] and in assay [14]. For the same compound, the Potency result in assay [2], in [18], in [3], in assay [20], in assay [15] and in assay [16] was “inactive” each time.

`COc1ccc(NC(C)=O)cc1N`: the outcome in assay [1], in assay [4], in [5], in assay [6], in assay [7] and in assay [8] was inactive. Further, the call in assay [9], in assay [10], in assay [11], in assay [12], in assay [13] and in assay [14] was inactive. The result in assay [17] was inactive. Also, the Potency entry in [2], in assay [3], in [20], in assay [15] and in assay [16] was “inactive” throughout.

Consider `COc1ccc2cc([C@H](C)C(=O)O)ccc2c1`, for which the Potency result in assay [2], in assay [18] and in assay [3] was “inactive” each time. The result in assay [4], in assay [5], in [7], in assay [8], in assay [9] and in [10] was inactive. For the same compound, the compound was classed as inactive in [11], in assay [12], in [13], in [14] and in assay [17].

`O=C(O)c1cc(C(=O)O)cc(S(=O)(=O)O)c1`: the call in assay [1], in assay [4], in [5], in assay [6], in assay [7] and in [8] was inactive. Besides, the compound was called inactive in assay [9], in assay [10], in assay [11], in [12], in assay [13] and in assay [14]. For the same compound, in assay [17], the result was inactive. Moreover, the Potency result in assay [2], in assay [18], in assay [3], in assay [20] and in assay [15] was “inactive” throughout.

Take `O=C(O)CCCC[C@@H]1SC[C@@H]2NC(=O)N[C@@H]21`: the outcome in assay [1], in [4], in assay [5], in assay [6], in assay [8] and in [9] was inactive. Further, the compound was called inactive in [10], in assay [11], in [12], in assay [13] and in [14]. Besides, the Potency entry in [2], in [18], in [3], in assay [20] and in assay [15] was “inactive” throughout.
